# Inconclusive results are not listed. Activity calls are given as the source filed them. Unless noted, how the calls were made is not given here. Peptide text beside a SMILES is read from it.
# Columns and labels:
# [1] = rapamycin-like changes in RPL19A-GFP expression – cell-based, S. cerevisiae, multiplex flow cytometry, primary screen (AID 1862; in the data active means percent of DMSO control GFP below about 86%;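 further: lower values mimic rapamycin by blocking the RPL19A rise seen in DMSO cells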); conditions: S. cerevisiae RPL19A-GFP strain, flow cytometry fluorescence, 3 h; at 10 µM; stronger effect = lower value
# [2] = TOR pathway GLN3 branch reporter MEP2-GFP changes – S. cerevisiae, multiplex flow cytometry, primary screen (AID 1867;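 active means GFP response, as percent of the DMSO control, above the screen-wide mean plus 3 SD, about 139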;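 further: median GFP channel fluorescence of barcode-gated MEP2-GFP cells measured by flow cytometry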); conditions: S. cerevisiae MEP2-GFP strain, 3 h, at 10 µM, stronger effect = higher value
# [3] = TOR pathway RTG branch CIT2 reporter changes – S. cerevisiae, GFP fusion, multiplex flow cytometry, primary screen (AID 1870;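 active means percent response above a set limit, the screen-wide mean plus 3 SD, cut at about 130% in these data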;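 further: barcoded CIT2-GFP strain pooled with four other GFP strains with rapamycin as positive control; median GFP fluorescence per well over plate mean of DMSO wells so 100% = DMSO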); conditions: S. cerevisiae CIT2-GFP expression, 3 h, at 10 µM, stronger effect = higher value
# [4] = TOR pathway LAP4-GFP level changes – S. cerevisiae, multiplex flow cytometry, primary screen (AID 1873;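 active means GFP signal, as percent of the solvent control, above the screen mean plus 3 SD, about 149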); conditions: S. cerevisiae LAP4-GFP expression, 3 h, at 10 µM, stronger effect = higher value
# [5] = reduced mouse 2C T cell binding to pMHC/ICAM-1 vesicles – MLPCN validation set, flow cytometry, LFA-1/ICAM-1 modulator project, pilot screen (AID 2523;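 active means response below a set limit, under 55% cells CD8-positive and vesicle-bound, and CD8 cells' 90th-percentile brightness under 279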;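 on vesicle binding response: mean PE anti-B7-1 fluorescence of CD8+ cells relative to row control; 100% = QL9-loaded vesicles with DMSO vehicle in the same plate row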); conditions: 2C mouse CD8+ T cells, at 7 µM, stronger effect = lower value; double positive events: measured here: CD8+/vesicle+ event percentage
# [6] = target: Integrin beta-1 (Homo sapiens) + Integrin alpha-4 (Homo sapiens) (UniProt P13612+P05556); assay: alpha4beta1 integrin LIBS antibody binding reduction – U937 cells, HUTS-21 mAb, flow cytometry, validation set, VLA-4 allosteric modulator project, pilot screen (AID 2674;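 active means inhibition above 50%, about 3 SD of the validation set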;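 further: antibody binding induced by the VLA-4 ligand LDV present at three times its Kd; 0% = LDV ligand with antibody and no compound and 100% = antibody without LDV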); conditions: HUTS-21 LIBS mAb binding, at 6.7 µM, stronger effect = higher value
# Sequence of Integrin beta-1 (Homo sapiens) + Integrin alpha-4 (Homo sapiens) (P05556 whole entry, looked up): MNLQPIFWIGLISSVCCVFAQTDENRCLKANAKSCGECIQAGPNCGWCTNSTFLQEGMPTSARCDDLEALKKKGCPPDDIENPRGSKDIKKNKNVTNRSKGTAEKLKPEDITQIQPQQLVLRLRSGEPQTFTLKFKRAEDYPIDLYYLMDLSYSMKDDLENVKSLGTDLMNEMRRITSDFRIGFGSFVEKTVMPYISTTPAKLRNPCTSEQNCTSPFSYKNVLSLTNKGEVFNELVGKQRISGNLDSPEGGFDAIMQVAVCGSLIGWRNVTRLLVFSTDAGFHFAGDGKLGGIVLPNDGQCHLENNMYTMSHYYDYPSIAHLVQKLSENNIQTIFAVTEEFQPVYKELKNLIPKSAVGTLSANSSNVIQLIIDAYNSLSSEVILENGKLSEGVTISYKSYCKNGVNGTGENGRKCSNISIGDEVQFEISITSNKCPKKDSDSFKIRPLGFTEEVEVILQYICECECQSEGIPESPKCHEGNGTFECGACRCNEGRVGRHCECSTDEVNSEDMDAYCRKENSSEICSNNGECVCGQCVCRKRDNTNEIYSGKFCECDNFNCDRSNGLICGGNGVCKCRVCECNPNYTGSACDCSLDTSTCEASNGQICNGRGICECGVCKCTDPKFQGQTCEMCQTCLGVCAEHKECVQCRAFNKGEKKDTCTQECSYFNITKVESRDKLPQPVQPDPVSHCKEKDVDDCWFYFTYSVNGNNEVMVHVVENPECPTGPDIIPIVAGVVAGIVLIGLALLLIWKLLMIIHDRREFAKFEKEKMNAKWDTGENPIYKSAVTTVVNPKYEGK
# Sequence of Integrin beta-1 (Homo sapiens) + Integrin alpha-4 (Homo sapiens) (P13612 whole entry, looked up): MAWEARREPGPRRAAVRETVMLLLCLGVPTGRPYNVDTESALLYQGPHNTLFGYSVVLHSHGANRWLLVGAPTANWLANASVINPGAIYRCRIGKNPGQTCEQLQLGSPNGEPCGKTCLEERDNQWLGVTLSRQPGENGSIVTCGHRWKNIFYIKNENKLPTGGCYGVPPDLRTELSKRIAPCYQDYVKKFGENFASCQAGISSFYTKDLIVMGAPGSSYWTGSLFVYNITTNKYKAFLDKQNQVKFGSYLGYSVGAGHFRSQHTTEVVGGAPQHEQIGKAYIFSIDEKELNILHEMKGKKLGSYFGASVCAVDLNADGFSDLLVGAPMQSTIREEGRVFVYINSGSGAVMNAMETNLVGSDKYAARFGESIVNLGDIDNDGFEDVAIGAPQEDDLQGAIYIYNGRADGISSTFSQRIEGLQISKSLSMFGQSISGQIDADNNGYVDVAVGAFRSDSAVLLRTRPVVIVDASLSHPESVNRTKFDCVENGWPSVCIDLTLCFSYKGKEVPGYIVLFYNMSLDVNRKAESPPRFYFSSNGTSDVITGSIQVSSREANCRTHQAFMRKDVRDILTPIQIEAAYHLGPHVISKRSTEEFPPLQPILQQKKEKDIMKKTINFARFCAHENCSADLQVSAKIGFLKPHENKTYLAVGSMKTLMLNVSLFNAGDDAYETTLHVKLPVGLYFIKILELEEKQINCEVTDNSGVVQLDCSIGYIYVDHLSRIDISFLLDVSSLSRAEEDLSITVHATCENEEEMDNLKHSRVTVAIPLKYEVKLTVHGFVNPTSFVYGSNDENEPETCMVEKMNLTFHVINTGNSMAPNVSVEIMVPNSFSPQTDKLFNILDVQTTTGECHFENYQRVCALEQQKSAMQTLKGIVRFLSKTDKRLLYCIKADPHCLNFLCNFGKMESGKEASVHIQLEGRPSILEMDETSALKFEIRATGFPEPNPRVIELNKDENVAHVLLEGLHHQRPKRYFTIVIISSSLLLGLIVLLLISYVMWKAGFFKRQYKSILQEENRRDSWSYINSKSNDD
# [7] = calorie-restriction mimetic ROS inhibitors, yeast – validation compound set, pilot screen (AID 2706;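 active means superoxide response below 65% of plate, a cut near 3 SD across the whole screen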;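 further: yeast exposed to compound for one week at 30 degrees C before staining; 100% = mean of all compound wells on the same plate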); conditions: S. cerevisiae aging, superoxide DHE fluorescence; at 10 µM; stronger effect = lower value
# [8] = target: Beta-adrenergic receptor kinase 1 (Homo sapiens) (UniProt P25098); assay: GRK2 binders displacing RNA aptamer, biochemical, validation, human GRK2, bead flow cytometry (AID 488806;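 active means aptamer binding inhibition above 30%, about 3 SD of noise from non-fluorescent compounds; inactive means inhibition at or below 30%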); conditions: bead-bound GRK2, FAM-aptamer displacement, at 10 µM, stronger effect = higher value
# Sequence of Beta-adrenergic receptor kinase 1 (Homo sapiens) (P25098 whole entry, looked up): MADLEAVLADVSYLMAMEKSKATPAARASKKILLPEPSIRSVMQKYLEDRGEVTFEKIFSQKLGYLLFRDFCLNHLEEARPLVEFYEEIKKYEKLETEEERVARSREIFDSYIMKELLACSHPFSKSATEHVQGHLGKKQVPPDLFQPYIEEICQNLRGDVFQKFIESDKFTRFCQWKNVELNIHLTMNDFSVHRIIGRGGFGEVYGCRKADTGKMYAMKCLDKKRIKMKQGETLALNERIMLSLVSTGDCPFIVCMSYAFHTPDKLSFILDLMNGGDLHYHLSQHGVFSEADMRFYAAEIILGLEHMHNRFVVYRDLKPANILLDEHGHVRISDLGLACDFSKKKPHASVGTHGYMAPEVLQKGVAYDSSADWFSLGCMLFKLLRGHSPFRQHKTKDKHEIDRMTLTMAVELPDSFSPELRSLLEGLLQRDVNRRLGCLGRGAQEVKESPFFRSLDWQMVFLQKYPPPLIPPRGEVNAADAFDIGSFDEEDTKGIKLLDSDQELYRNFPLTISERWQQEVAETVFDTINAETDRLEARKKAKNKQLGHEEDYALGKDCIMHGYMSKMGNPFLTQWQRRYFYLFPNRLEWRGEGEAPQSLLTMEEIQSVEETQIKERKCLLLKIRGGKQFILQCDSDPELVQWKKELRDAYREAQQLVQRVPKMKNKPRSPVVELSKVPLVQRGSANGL
# [9] = target: AP-2 complex subunit beta (Homo sapiens) (UniProt P63010); assay: beta-arrestin/AP2 interaction blockers – biochemical, validation set, GST-AP2 beads, flow cytometry, pilot screen (AID 504541;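 active means inhibition above 54%, about 3 SD of non-fluorescent compounds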;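 further: AP2 carries R879A mutation and is captured from E. coli lysate; bead-bound FITC arrestin peptide fluorescence measuring arrestin peptide binding to AP2; 0% = DMSO wells and 100% = excess unlabeled arrestin peptide control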); conditions: FITC arrestin peptide, at 10 µM, stronger effect = higher value
# Sequence of AP-2 complex subunit beta (Homo sapiens) (P63010 whole entry, looked up, one chain of several): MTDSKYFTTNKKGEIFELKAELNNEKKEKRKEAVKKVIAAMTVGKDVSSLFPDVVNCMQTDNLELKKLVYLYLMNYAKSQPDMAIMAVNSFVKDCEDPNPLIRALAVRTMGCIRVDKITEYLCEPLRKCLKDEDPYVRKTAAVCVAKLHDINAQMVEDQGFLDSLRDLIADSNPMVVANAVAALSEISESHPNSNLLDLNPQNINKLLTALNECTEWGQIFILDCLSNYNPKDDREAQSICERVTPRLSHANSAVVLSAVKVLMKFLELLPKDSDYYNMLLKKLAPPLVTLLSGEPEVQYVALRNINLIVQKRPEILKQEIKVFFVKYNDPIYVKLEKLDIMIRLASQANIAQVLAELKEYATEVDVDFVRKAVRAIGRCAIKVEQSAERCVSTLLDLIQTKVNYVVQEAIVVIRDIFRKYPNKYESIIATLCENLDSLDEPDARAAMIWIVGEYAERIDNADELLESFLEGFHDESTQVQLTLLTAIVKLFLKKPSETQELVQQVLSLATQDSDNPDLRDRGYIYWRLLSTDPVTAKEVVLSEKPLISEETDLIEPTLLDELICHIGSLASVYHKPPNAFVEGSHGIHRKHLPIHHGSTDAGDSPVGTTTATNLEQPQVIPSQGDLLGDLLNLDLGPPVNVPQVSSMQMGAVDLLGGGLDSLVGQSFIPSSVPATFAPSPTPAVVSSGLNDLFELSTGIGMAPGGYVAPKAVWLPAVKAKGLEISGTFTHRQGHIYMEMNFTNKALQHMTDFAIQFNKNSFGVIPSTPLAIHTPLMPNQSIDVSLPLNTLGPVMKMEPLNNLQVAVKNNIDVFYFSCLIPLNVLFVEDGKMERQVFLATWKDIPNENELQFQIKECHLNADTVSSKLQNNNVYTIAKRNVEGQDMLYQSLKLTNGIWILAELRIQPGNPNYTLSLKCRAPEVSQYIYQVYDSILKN
# [10] = cytosolic pH regulators acting via V-ATPase – S. cerevisiae, pHLuorin, HTS validation (AID 504600; in the data active means response above about 15%;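 further: plate controls were DMSO for no effect and reference compound for full effect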); conditions: V-ATPase proton transport, at 10 µM, stronger effect = higher value
# [11] = tested on: anti-desmoglein-3 scFv antibody binding to human DSG3; assay: blockers of pathogenic pemphigus antibody–desmoglein-3 binding – biochemical, validation compound set, bead-based, flow cytometry, pilot screen (AID 588368;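 active means binding below the plate cutoff, the plate median minus 3 SD, with a reading above zero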;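 further: signal is the median channel fluorescence of bead-bound GFP antibody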); conditions: Protein G beads, DSG3-Fc, scFv-GFP binding, at 10 µM, stronger effect = lower value
# [12] = tested on: Botulinum neurotoxin type F light chain protease (Clostridium botulinum); assay: Clostridium botulinum type F light chain protease inhibitors, microsphere substrate cleavage, validation (AID 588459); conditions: multiplex microsphere protease substrate cleavage assay, flow cytometry; at 10 µM; stronger effect = higher value
# [13] = target: Botulinum neurotoxin type A (Clostridium botulinum) (UniProt P0DPI0); assay: BoNT/A light chain protease inhibitors, biochemical, multiplex microsphere flow cytometry, validation set (AID 588460); conditions: at 10 µM, stronger effect = higher value
# [14] = target: Lethal factor (Bacillus anthracis) (UniProt P15917); assay: Bacillus anthracis lethal factor inhibition, microsphere flow cytometry protease assay, validation at 10 µM (AID 588461); conditions: multiplex microsphere protease cleavage assay, stronger effect = higher value
# [15] = Nile Red efflux blockade in pump-expressing yeast – validation compound set, multiplex, phenotypic, pilot screen (AID 588506;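 active means efflux inhibition above 0.42, the validation set average plus 4 SD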;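 further: Nile Red retained in cells so higher fluorescence means more efflux inhibition; 0 = negative control wells and 1 = enniatin B 25 µM full block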); conditions: S. cerevisiae pump-expressing triplex, Nile Red efflux flow cytometry; at 10 µM; stronger effect = higher value
# [16] = target: ATP-binding cassette sub-family B member 6 (Homo sapiens) (UniProt Q9NP58); assay: blockers of ABCB6-driven porphyrin uptake – K562-ABCB6 cells, flow cytometry, validation set, pilot screen (AID 588550;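 active means inhibition above the screen-wide mean plus 3 SD, about 51%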;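 further: 0% = DMSO wells and 100% = benzethonium chloride 70 µM positive control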); conditions: K562-ABCB6 porphyrin accumulation, 1 h, at 10 µM, stronger effect = higher value
# Sequence of ATP-binding cassette sub-family B member 6 (Homo sapiens) (Q9NP58 whole entry, looked up): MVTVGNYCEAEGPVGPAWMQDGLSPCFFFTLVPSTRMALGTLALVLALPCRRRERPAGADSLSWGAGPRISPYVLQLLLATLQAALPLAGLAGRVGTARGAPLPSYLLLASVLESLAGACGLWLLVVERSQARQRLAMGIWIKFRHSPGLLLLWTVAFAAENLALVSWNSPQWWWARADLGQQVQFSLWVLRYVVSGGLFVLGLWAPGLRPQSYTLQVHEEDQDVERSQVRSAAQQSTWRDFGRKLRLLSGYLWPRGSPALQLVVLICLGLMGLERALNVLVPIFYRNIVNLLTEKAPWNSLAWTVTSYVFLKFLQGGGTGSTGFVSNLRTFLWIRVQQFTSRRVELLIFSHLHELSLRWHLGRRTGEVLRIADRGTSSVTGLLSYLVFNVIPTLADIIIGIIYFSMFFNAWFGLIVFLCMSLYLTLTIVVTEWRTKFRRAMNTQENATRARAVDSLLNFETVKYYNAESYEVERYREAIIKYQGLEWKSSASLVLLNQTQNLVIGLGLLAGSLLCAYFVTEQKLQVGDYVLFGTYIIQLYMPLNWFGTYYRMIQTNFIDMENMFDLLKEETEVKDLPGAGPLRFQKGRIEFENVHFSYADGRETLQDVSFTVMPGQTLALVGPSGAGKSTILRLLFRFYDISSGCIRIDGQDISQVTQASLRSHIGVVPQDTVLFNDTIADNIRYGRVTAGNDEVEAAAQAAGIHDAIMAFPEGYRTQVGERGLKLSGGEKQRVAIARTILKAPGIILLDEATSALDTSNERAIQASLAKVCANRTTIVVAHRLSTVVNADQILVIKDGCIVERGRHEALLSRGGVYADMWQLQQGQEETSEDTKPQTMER
# [17] = AML differentiation inducers, ER-HoxA9 marrow cells – cell-based, GFP/MAC1 double positive, flow cytometry, validation set, primary screen (AID 588685;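 active means differentiation response of at least 50%, scaled between solvent and reference control, from cells with both markers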;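 further: compound exposure lasts four days before antibody staining and flow analysis; 0% = DMSO wells and 100% = 5 µM fulvestrant positive control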); conditions: stronger effect = higher value
SMILES,percent of DMSO control GFP [1],GFP response vs DMSO [2],percent response of DMSO control [3],GFP response vs DMSO [4],double positive events [5],vesicle binding response [5],inhibition [6],superoxide response (% of plate) [7],aptamer binding inhibition [8],inhibition [9],response [10],binding (% of control) [11],inhibition [12],inhibition [13],inhibition [14],efflux inhibition (fraction of control) [15],inhibition [16],differentiation response [17]
CC(C)C[C@H](NC(=O)[C@@H]1CCCN1C(=O)[C@@H](N)Cc1ccc(O)cc1)C(=O)NCC(N)=O (H-YPLG-NH2),108% (inactive),101% (inactive),110% (inactive),89.3% (inactive),63.1%,186% (inactive),0.69% (inactive),95.5% (inactive),1% (inactive),2.65% (inactive),-0.2% (inactive),101% (inactive),-4.4% (inactive),-0.2% (inactive),1% (inactive),-0.09 (inactive),7% (inactive),-9.89% (inactive)
Cc1ccc2c(c1)C1CN(C)CCC1N2C(=O)Nc1cccc(Cl)c1 (configuration not stated),99.5% (inactive),102% (inactive),109% (inactive),95.4% (inactive),56.9%,242% (inactive),30.5% (inactive),93.4% (inactive),-3% (inactive),27.7% (inactive),-6.89% (inactive),102% (inactive),-0.9% (inactive),-0.1% (inactive),0% (inactive),-0.09 (inactive),4% (inactive),-18% (inactive)
CC[C@@H](CO)NC(=O)[C@@H]1C=C2c3cccc4c3c(cn4C)C[C@H]2N(C)C1,103% (inactive),103% (inactive),99.8% (inactive),90.3% (inactive),59.1%,158% (inactive),8.15% (inactive),108% (inactive),2% (inactive),0.36% (inactive),-0.46% (inactive),104% (inactive),–,–,-6.6% (inactive),0.56 (active),7% (inactive),1.41% (inactive)
